{
  "source": "paper PMC5540273",
  "about": "(PLoS ONE, 2017);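 also: KINOMEscan kinase panel screen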",
  "data": [
    {"tested_on": "TBK1", "details": "concentration: 1 μM, replicates: in singlicate; n = 1", "units": {"%Inh": "%"}, "values": [
      {"smiles": "O=C(Nc1n[nH]c2nc(-c3nccs3)c(Br)cc12)C1CCCC1", "note": "[SB-742609]", "%Inh": 0},
      {"smiles": "CC1=C(C(=O)Nc2cc3cn[nH]c3cc2F)C(c2ccc(C(F)(F)F)cc2)CC(=O)N1", "note": "(stereo not shown) [GSK429286]", "%Inh": 4},
      {"smiles": "Cl.O=C(Nc1cccc(-c2nn3ncccc3c2-c2ccnc(Nc3cccnc3)n2)c1)c1c(F)cccc1F", "note": "[GSK312879]", "%Inh": 0},
      {"smiles": "Cc1ccc(NC(=O)Nc2cccc(Cl)c2)cc1-c1ccc(C(=O)Nc2ccncc2)cc1", "note": "[GSK1398468]", "%Inh": 5},
      {"smiles": "CC(=O)Nc1nc2cnc(Nc3cc(NC(=O)c4cccc(CCC#N)c4)ccc3C)nc2s1", "%Inh": 24},
      {"smiles": "COc1cccc(NC(=O)NC2CCN(c3ccnc(Nc4ccc(F)cc4)n3)C2)c1", "note": "(stereo not shown) [GSK1379721]", "%Inh": 16},
      {"smiles": "CS(=O)(=O)c1ccc(-c2nc3n(c2-c2ccncc2)CCC3)cc1", "note": "[SKF-105942]", "%Inh": 27},
      {"smiles": "CCCc1ccc(S(=O)(=O)NC2CCN(c3ccnc(Nc4ccc(F)cc4)n3)C2)cc1", "note": "(stereo not shown) [GSK1379715]", "%Inh": 0},
      {"smiles": "O=S(=O)(c1ccc(-c2ccnc3[nH]ccc23)cc1)N1CCCC1", "note": "[GSK846226]", "%Inh": 33},
      {"smiles": "Cc1ccc(NC(=O)Nc2cc(C(C)(C)C)nn2-c2ccccc2)cc1", "note": "[GSK1014915]", "%Inh": 0},
      {"smiles": "CN(C)CCN(C)C(=O)c1cc(-c2ccncc2)c(-c2ccc(Cl)c(O)c2)o1.Cl.Cl", "note": "[SB-710397]", "%Inh": 0},
      {"smiles": "O=C(O)COc1ncnc2cc(-c3ccc4[nH]ncc4c3)sc12", "%Inh": 11},
      {"smiles": "Cc1cccc(-c2nc(C)cc(Nc3ccncc3)n2)n1", "note": "[GSK257997]", "%Inh": 15}
    ]}
  ]
}
